# Test results reported in PubChem BioAssay.
# Activity calls are given as the source filed them.
# What was measured:
# [1] = compounds binding Alexa647 anti-His antibody – biochemical, small-molecule microarray, 635 nm fluorescence, artefact control for SMM control protein annotation, primary screen (AID 1128); details: higher = more signal;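 further: score merges feature fluorescence with signal-to-noise for each printed compound spot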
# [2] = tested on: Human papillomavirus type 1a E7 protein (residues 1-88); assay: HPV1a E7 small-molecule binders, primary screen, biochemical, small-molecule microarray, residues 1-88, 635 nm (AID 1129); details: small-molecule microarray binding, fluorescence 635 nm; higher = more signal
# [3] = target: Focal adhesion kinase 1 (Homo sapiens) (UniProt Q05397); assay: PTK2 protein binding on printed compound slides – biochemical, small-molecule microarray, 635/667 nm fluorescence, BSA, DTT, primary screen (AID 1130); details: 635 nm fluorescence, higher = more signal;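 further: composite of spot emission at 667 nm and signal to noise over triplicate slides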
# [4] = tested on: Fibrinogen (Alexa647-labelled); assay: Alexa647-fibrinogen binding to printed small molecules – biochemical, small-molecule microarray, 635/667 nm fluorescence, artefact control for SMM control-protein annotation, profiling panel (AID 1131); details: fibrinogen-A647 binding fluorescence, higher = more signal;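 further: z-score merges 667 nm fluorescence with per-spot signal-to-noise over triplicate slides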
# [5] = target: Follistatin (Homo sapiens) (UniProt P19883); assay: FST protein binding to printed compounds – biochemical, small-molecule microarray, 635/667 nm fluorescence, primary screen (AID 1132); details: 635 nm fluorescence, higher = more signal
# [6] = target: Fibroblast growth factor 2 (Homo sapiens) (UniProt P09038); assay: basic fibroblast growth factor binding to printed compounds – biochemical, small-molecule microarray, 635/667 nm fluorescence, primary screen (AID 1133); details: FGF2, fluorescence 635/667, higher = more signal
# [7] = JC-1 mitochondrial potential readout, lung cancer cells – cell-based, A549, JC-1 fluorescence, basal, 24 h, 100 nL, profiling panel (AID 1138); details: higher = more signal;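 further: A549 lung adenocarcinoma cells under basal conditions with no added stimulus; test concentration not given here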
# Lefty1 = Lefty1 protein binding to printed compounds – biochemical, small-molecule microarray, 635/667 nm fluorescence, primary screen (AID 1139); details: fluorescence 635/667, higher = more signal
# [8] = tested on: wheat germ agglutinin (Triticum aestivum), Alexa647-labelled; assay: Alexa647-WGA lectin binding to printed small molecules – biochemical, small-molecule microarray, 635/667 nm fluorescence, artefact control for SMM control-protein annotation, profiling panel (AID 1140); details: WGA-A647 binding, 635 nm fluorescence, higher = more signal;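 further: score merges 667 nm feature emission with signal to noise over triplicate slides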
# [9] = target: Luciferin 4-monooxygenase (Photinus pyralis) (UniProt P08659); assay: inhibition of purified Photinus pyralis luciferase – biochemical, luminescence, purified enzyme, 2006 set, primary screen (AID 1141); details: purified firefly luciferase, SteadyGlo luminescence, 30 min; higher = more signal, called active from +8 up or from −8 down;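 further: cell-free assay with purified firefly luciferase at 100 ng per well in PBS; test concentration not given here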
# Chain of Luciferin 4-monooxygenase (Photinus pyralis) (P08659 whole entry, looked up): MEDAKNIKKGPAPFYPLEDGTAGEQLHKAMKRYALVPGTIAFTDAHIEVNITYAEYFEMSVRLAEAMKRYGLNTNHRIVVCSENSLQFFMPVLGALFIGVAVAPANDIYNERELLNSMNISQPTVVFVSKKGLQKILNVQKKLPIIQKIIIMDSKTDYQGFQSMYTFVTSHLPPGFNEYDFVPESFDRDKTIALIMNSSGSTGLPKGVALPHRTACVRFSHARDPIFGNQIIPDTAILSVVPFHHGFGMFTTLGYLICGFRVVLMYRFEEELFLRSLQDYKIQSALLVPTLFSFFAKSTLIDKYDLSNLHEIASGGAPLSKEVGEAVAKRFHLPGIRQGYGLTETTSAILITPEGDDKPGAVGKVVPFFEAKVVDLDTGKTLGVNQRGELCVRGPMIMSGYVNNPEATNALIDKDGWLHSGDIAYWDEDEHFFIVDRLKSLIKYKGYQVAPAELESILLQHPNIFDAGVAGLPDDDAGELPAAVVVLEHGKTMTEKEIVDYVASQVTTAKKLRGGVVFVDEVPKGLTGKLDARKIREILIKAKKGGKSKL
# Chain of Follistatin (Homo sapiens) (P19883 whole entry, looked up): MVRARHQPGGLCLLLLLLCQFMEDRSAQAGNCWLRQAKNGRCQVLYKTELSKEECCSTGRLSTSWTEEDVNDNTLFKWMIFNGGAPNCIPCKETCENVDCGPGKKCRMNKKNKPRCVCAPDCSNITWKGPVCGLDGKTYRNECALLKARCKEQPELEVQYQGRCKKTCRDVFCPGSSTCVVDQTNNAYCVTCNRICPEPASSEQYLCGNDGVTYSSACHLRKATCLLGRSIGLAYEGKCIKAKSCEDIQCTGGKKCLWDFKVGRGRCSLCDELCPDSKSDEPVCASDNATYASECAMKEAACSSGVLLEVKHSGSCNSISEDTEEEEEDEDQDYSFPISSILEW
# Chain of Fibroblast growth factor 2 (Homo sapiens) (P09038 whole entry, looked up): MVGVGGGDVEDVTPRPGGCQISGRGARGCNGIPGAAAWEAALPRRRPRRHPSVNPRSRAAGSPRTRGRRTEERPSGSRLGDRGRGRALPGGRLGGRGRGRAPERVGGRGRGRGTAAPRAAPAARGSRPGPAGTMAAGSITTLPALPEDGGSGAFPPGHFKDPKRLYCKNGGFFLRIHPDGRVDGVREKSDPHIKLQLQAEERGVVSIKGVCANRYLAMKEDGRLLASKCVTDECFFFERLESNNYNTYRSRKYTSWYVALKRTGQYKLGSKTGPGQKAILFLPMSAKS
# Chain of Focal adhesion kinase 1 (Homo sapiens) (Q05397 whole entry, looked up): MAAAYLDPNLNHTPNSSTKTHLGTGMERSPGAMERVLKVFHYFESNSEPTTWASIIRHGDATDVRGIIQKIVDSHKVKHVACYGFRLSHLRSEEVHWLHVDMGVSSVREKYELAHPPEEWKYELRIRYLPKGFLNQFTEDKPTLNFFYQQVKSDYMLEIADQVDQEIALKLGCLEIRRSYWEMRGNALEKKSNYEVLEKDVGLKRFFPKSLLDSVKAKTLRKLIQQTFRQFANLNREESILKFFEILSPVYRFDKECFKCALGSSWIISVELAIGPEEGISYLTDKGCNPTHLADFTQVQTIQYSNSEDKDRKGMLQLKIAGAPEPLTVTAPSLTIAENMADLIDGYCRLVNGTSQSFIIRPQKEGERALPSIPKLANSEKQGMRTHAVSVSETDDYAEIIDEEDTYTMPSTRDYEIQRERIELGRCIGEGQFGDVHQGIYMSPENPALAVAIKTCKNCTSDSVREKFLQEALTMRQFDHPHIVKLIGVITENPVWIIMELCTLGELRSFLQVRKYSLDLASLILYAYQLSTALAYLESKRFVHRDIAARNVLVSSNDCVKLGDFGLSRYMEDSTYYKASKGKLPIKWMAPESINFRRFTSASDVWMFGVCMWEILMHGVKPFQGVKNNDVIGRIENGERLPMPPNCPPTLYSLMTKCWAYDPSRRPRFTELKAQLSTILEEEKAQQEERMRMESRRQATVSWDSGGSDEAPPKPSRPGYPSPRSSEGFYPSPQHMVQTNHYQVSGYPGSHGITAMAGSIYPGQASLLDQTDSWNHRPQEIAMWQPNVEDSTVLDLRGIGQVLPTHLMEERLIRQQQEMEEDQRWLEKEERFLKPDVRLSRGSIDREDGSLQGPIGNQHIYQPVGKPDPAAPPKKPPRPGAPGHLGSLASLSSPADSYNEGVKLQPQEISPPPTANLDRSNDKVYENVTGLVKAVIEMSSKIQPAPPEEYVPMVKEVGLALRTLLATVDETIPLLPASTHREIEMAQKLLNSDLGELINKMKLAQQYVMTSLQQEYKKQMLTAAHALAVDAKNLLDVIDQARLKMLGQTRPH
SMILES,composite z-score [1],composite z-score [2],composite z-score [3],composite z-score [4],composite z-score [5],composite z-score [6],z-score [7],composite z-score (Lefty1),composite z-score [8],z-score [9]
C=C/C=C/[C@@H]1C(=C)CN([C@@H](Cc2ccccc2)C(=O)OC)[C@H]1[C@@H](O)Cc1ccccc1,0.507,1.07,0.507,0.807,0.818,0.227,0.718,0.446,0.635,-0.053 (inactive)
CC1(C)C(=O)C(c2ccccc2)=C2CN3C(=O)N(CCc4ccccc4)C(=O)C3(Cc3ccc(C(F)(F)F)cc3)C=C21 (stereo not given),0.478,1.21,1.32,0.414,0.376,-0.729,0.37,-0.285,0.57,1.24 (inactive)
CC(CO)N1C(=O)[C@@H]2[C@H]3C(=O)OCC=C[C@H]3OC23C=CCN(c2ccc(Cl)cc2)C(=O)[C@@H]13 (stereo not given in full),-0.715,-1.39,0.0657,-2.3,-2.57,-1.07,1.18,-2.1,-1.81,-0.619 (inactive)
COC(=O)C1N=C(c2ccc(OCCCO)cc2)N(c2ccccc2)O1 (stereo not given),1.91,1.15,-0.0976,0.992,1.33,1.76,1.8,0.156,1.29,-7.36 (inactive)
C=C(CCCC)C(=O)CC[C@H](OC(C)=O)c1ccc(OCCO)cc1,1.45,-0.957,0.0145,0.431,-0.243,-0.271,0.208,0.108,0.359,-0.66 (inactive)
CCOC(=O)C[C@H]1[C@H](OC(=O)c2cc3ccccc3oc2=O)[C@@H](NC(=O)c2ccc3ccccc3c2)c2cc(OCCCO)ccc2N1C(=O)Cc1ccc(OC)cc1,-0.017,0.743,0.307,0.932,0.911,0.518,-0.167,0.631,0.664,0.842 (inactive)
COc1cc(NN2C(C(O)C3CCCCC3)C=CC3C(=O)N(C)C(=O)C32)cc(OC)c1OC (stereo not given),0.901,1.23,1.97,1,0.954,-0.0452,1.75,-0.608,1.16,-0.527 (inactive)
COCCOC(=O)N1C(=O)[C@@]2(c3cc(C#Cc4ccc(OC)cc4)ccc31)[C@H](c1ccc(OCCO)cc1)N1[C@H](c3ccccc3)[C@H](c3ccccc3)OC(=O)[C@H]1[C@@H]2C(=O)Nc1nc2ccccc2s1,0.52,1.16,0.415,0.707,1.05,0.464,-2.05,0.676,0.609,-1.27 (inactive)
CCOC(=O)C[C@H]1[C@H](OC(=O)c2ccccc2-c2ccccc2)[C@@H](NC(=O)c2ccc3ccccc3n2)c2cc(OCCCO)ccc2N1C(=O)c1ccccc1,-0.0974,0.378,0.185,0.322,0.782,0.16,0.628,0.634,0.857,0.272 (inactive)
COCCOC(=O)N1C(=O)[C@@]2(c3cc(C#CCC(C(=O)OC)C(=O)OC)ccc31)[C@H](c1ccc(OCCO)cc1)N1[C@H](c3ccccc3)[C@H](c3ccccc3)OC(=O)[C@H]1[C@@H]2C(=O)Nc1nc2ccccc2s1,0.572,1.16,-0.14,0.973,1.24,0.35,-2.17,1.06,0.671,-1.2 (inactive)
O=C1C[C@@](C(=O)NCC(F)(F)F)(c2ccc([N+](=O)[O-])cc2)[C@@H](c2ccc(CO)cc2)N1CC12CC3CC(CC(C3)C1)C2,0.544,1.2,0.0423,0.348,1.5,1.78,-0.598,0.634,0.732,0.28 (inactive)
COCCOC(=O)N1C(=O)[C@@]2(c3ccccc31)[C@H](c1ccc(OCCO)cc1)N1[C@H](c3ccccc3)[C@H](c3ccccc3)OC(=O)[C@H]1[C@@H]2C(=O)N1CCCCCCC1,3.91,1.37,4.76,0.995,1.55,1.99,-1.75,1.92,1.76,-0.659 (inactive)
O=C1OCC=C[C@H]2OC34C=CCN(c5ccc6ccccc6c5)C(=O)[C@H]3N(CCCCCO)C(=O)[C@@H]4[C@@H]12 (stereo not given in full),0.0997,-0.381,1.05,-0.639,-1.38,-1.42,-0.164,-1.23,0.129,-0.397 (inactive)
COCCOC(=O)N1C(=O)[C@@]2(c3cc(C#CC4=CCCCC4)ccc31)[C@H](c1ccc(O)cc1)N1[C@H](c3ccccc3)[C@H](c3ccccc3)OC(=O)[C@H]1[C@@H]2C(=O)NC[C@H](O)c1ccccc1,1.13,1.22,0.26,0.813,1.22,0.685,-1.14,0.858,0.781,-1.08 (inactive)
C[C@]1(C(=O)NCC(F)(F)F)c2ccccc2C(=O)N(Cc2ccccc2)[C@H]1c1ccc(CO)cc1,1.09,-0.634,-0.712,-1.32,-0.684,-1.02,-0.0626,-1.25,-0.68,0.857 (inactive)
[N-]=[N+]=NCc1ccccc1C[C@]1(C(=O)N2CCOCC2)COC(c2ccc(OCCCO)cc2)=N1,2.22,1.19,0.168,0.695,0.234,-0.309,2.41,-0.346,1.01,-1.21 (inactive)

SMILES,composite z-score [1],composite z-score [2],composite z-score [3],composite z-score [4],composite z-score [5],composite z-score [6],z-score [7],composite z-score (Lefty1),composite z-score [8],z-score [9]
Cc1cccc([C@H]2C[C@H]3C(Br)=C[C@@H]2C(=O)[C@]32CO2)c1,-0.255,-1.61,-0.181,-0.145,0.243,0.291,0.518,0.154,-0.278,-0.425 (inactive)
CCCCCCCCCCC(O)C1C=CC2C(=O)N(c3ccccc3)C(=O)C2N1Nc1ccccc1F (stereo not given),0.0112,0.399,0.674,0.415,-0.348,-0.591,-0.127,-0.833,0.472,0.422 (inactive)
COc1ccc([Si](C)(C)[C@H]2[C@H](CC(=O)N3Cc4ccccc4C[C@H]3CO)O[C@@]3(C(=O)N(Cc4ccc(N5C(=O)c6cccc7cccc5c67)cc4)c4ccccc43)[C@@H]2C)cc1,0.33,1.15,1.28,0.405,1.07,1.37,1.34,1.01,0.237,0.0376 (inactive)
CO[C@H]1O[C@H](CO)[C@@H](OC(=O)Nc2cccc(F)c2)[C@H](OC(=O)Nc2ccccc2-c2ccccc2)[C@H]1OC(=O)Nc1ccccc1-c1ccccc1,2.69,1.28,0.55,0.986,1.32,1.5,-0.498,1.14,0.474,0.372 (inactive)
C=C(C(=O)CC[C@@H](OC(=O)c1ccccc1-c1ccccc1C(=O)O)c1ccccc1OCCO)C(C)C,-0.186,1.23,0.183,0.532,1.46,1.77,-0.0391,1.58,0.109,-0.679 (inactive)
COCCOC(=O)N1C(=O)[C@@]2(c3cc(C#CC4(O)CCCCCC4)ccc31)[C@H](c1ccc(OCCO)cc1)N1[C@H](c3ccccc3)[C@H](c3ccccc3)OC(=O)[C@H]1[C@@H]2C(=O)Nc1nc2ccccc2s1,1.08,1.13,0.2,0.688,1.27,1.65,-2.33,1.38,0.708,-2.55 (inactive)
CC(=O)N1CC(C(O)C2C=CC3C(=O)NC(=O)C3N2Nc2ccc(Cl)cc2Cl)c2ccccc21 (stereo not given),0.285,1.15,-0.416,0.439,0.772,-0.0113,0.125,-0.216,1.14,-1.4 (inactive)
COc1ccc(C#Cc2ccc3c(c2)[C@]2(C(=O)N3)[C@H](C(=O)N3CCCCCCC3)[C@H]3C(=O)O[C@H](c4ccccc4)[C@H](c4ccccc4)N3[C@@H]2c2ccc(O)cc2)cc1,1.21,1.21,0.127,0.729,1.31,0.709,-0.316,0.942,0.983,0.103 (inactive)
COc1ccc(C(O)C2C=CC3C(=O)N(c4ccccc4)C(=O)C3N2Nc2ccc(C(C)C)cc2)c2ccccc12 (stereo not given),1.74,1.25,0.588,0.976,0.862,-0.25,0.543,0.031,0.838,-1.65 (inactive)
COCC1=C2[C@@H](CCc3ccccc3)OB(O)C[C@@H]2[C@@H]2C(=O)N(C)C(=O)[C@@H]2C1,0.0751,0.003,0.164,0.353,0.309,0.833,-0.0837,0.0961,-0.098,-0.171 (inactive)
CC(C)N1CC=CC23O[C@@H]4/C=C\CCCOC(=O)C4[C@H]2C(=O)N(CCCCCCO)[C@@H]3C1=O (stereo not given in full),1.3,-0.808,0.0835,-1.38,-1.04,-1.2,1.49,-0.934,-0.724,-1.88 (inactive)
COCCOC(=O)N1C(=O)[C@@]2(c3cc(C#CCC(C(=O)OC)C(=O)OC)ccc31)[C@H](c1ccc(O)cc1)N1[C@H](c3ccccc3)[C@H](c3ccccc3)OC(=O)[C@H]1[C@@H]2C(=O)NC[C@H](O)c1ccccc1,0.135,1.19,0.933,0.8,1.11,-0.011,-0.236,0.222,1.03,1.04 (inactive)
COc1cc(CO)cc(I)c1O[C@H]1C=C(C(=O)NCCO)C[C@@H](NCC2CCCCC2)[C@@H]1O,0.72,0.283,0.211,0.0646,0.521,0.566,-0.0493,0.302,0.672,0.734 (inactive)
CC(C)CCC[C@@H](C)[C@H]1CC[C@@]2(C)C3=C(CC[C@]12C)[C@@]1(C)CC[C@H](OC(=O)c2ccccc2)C(C)(C)C1CC3 (stereo not given in full),0.226,0.29,-0.0586,0.816,0.438,0.288,0.442,0.591,0.134,-0.0355 (inactive)
CN(C)C(=O)[C@@]1(Cc2ccccc2)COC(c2ccc(OCCCO)cc2)=N1,0.468,0.672,0.292,0.414,-0.13,-0.0827,1.18,-1.51,0.298,-2.68 (inactive)
COc1cccc(/C=C(\C#N)C(=O)Nc2c(C)n(C)n(-c3ccccc3)c2=O)c1,0.352,0.0072,0.268,0.85,0.346,0.365,0.697,0.363,0.713,0.109 (inactive)
